JMJD2A Tudor inh: blocks the human JMJD2A Tudor domain | O75164 | AlphaScreen JMJD2A-Tudor / H3K4me3 peptide binding | Potency, µM (highest dose often 114 µM), inactives show at the highest dose activity change, negative = inhibition, most hits filed as inhibitors | hit rate 4.4% among 390,000; also: % is scaled to controls: 0 for no effect and ±100 for the full control effect; nearly all actives have a fitted effect of over 50% in size
BAZ2B inh: BAZ2B (human) inhibition | AID 504333 | hit rate 4.4% among 360,000 | Q9UIF8 | AlphaScreen BAZ2B-H3K14Ac peptide displacement | Potency, µM (top dose mostly 114 µM), without a hit: top-dose activity change, negative = inhibition, actives largely listed as inhibitors; also: % is scaled to controls: 0 for no effect and ±100 for the full control effect; nearly all actives have a fitted effect of over 60% in size
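BAZ2B (50 nM) with biotin-H3(5-23)K14Ac peptide (50 nM) in PBS pH 7.4, 0.01% Tween-20, preformed 30 min, then compound 30 min at room temperature; top concentration 110uM. AlphaScreen streptavidin donor/nickel chelate acceptor beads (10 ug/mL final), 20 min dark, signal read.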
HP1b chromo inh: inhibitors of HP1-beta chromodomain binding to methylated histone tails. hit rate 0.56% among 390,000. AlphaScreen HP1-beta / biotin-H3K9me3 peptide binding. AID 540317. Potency, µM (doses to about 114 µM), without a hit: at the highest dose activity change, negative = inhibition, hits mostly inhibitors; also: nearly all actives have a fitted effect of over 70% in size
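AlphaScreen: HP1-beta (50 nM) preformed 30 min with biotin-H3(1-18)K9me3 peptide (50 nM) in PBS pH 7.4, 0.01% Tween-20. Compound added for 30 min at RT, then streptavidin donor/nickel chelate acceptor beads (10 ug/mL) for 30 min.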
GLS inhibitor: glutaminase GLS (human) inhibition; O94925; GLS enzymatic activity, qHTS titration; Potency, µM (titrated, usually from 45.5 µM), for the others: at the top dose activity change, negative = inhibition, most hits filed as inhibitors; hit rate 0.21% among 410,000; AID 624170; also: % is scaled to controls: 0 for no effect and ±100 for the full control effect
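Glutamate formation by hKGA was monitored fluorometrically using coupled glutamate oxidase, HRP and Amplex Red. Substrate was added as 1 mM L-glutamine solution; incubation was 30 min at RT after an initial read.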
G9a inh: blocks human histone lysine methyltransferase G9a. Q96KQ7. G9a H3K9 monomethylation, AlphaScreen, 2 h. Potency, µM (doses to about 102 µM), for inactives: at the top dose activity, negative = inhibition, actives largely listed as inhibitors. hit rate 8.8% among 350,000; also: % is scaled to controls: 0 for no effect and ±100 for the full control effect; nearly all actives have a fitted effect of over 75% in size
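AlphaScreen read-out: biotin-H3K9 peptide (500 nM) methylation by 20 nM enzyme with 20 uM SAM, 2 h at room temperature after 15 min compound preincubation; anti-monomethyl H3K9 antibody plus donor/acceptor beads, 10 min dark.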
An asterisk follows results filed as active; ? = inconclusive; . = not tested or not shown; ! = not confirmed by another sample; [ ] = dose if it differs, or a comment. An excerpt weighted towards active compounds, which were near 10% of everything screened. Calls follow the shape of the dose curve; as a rule, active = well fitted curve in the direction sought with a large enough effect; inconclusive = small, poorly fitted or top-dose-only effect, or another doubt; inactive = no such curve, though single readings can be large; an effect the other way counts as inactive or inconclusive. Potency is read from the fitted curve at half-maximal effect.

SMILES	JMJD2A Tudor inh	BAZ2B inh	HP1b chromo inh	GLS inhibitor	G9a inh
Cc1ccc(C(=O)c2oc3ccccc3c2NC(=O)c2cc(-c3ccc(Cl)cc3)on2)cc1	-14%	1%	28%	-16%	?
COc1ccc(-c2nn[nH]n2)cc1OC	-13%	?	31%	16%	-41%
CN1CCCC[C@@H]1CCN1c2ccccc2Sc2ccc(S(C)=O)cc21 (stereo partly specified)	.	.	.	10%	7.9µM*!
COc1ccc(/C=C2\SC(=S)N(CC(=O)NC3C=CS(=O)(=O)C3)C2=O)cc1 (stereo unspecified)	-8%	-36%	38%	-5%	13%
CC(=O)Nc1nc(C)c(-c2csc(Nc3ccc(O)cc3)n2)s1	50µM*	50µM*	?	8%	4.5µM*
CN(C)c1ccc(-n2c(CCC(=O)O)ccc2-c2ccccc2)cc1	50µM*	28µM*	?	16%	11µM*
CCOC(=O)c1ccc(NC(=O)C(CC)Sc2nc3ncccc3[nH]2)cc1 (stereo unspecified)	-13%	-4%	30%	-21%	?
Cc1ccc(C(=O)N[C@@H](C)CN2C3=NC[C@H](C(C)C)N3C[C@H]2Cc2ccc(O)cc2)cc1Br	79µM*	-35%	-8%	13%	?
COc1ccc(C(=O)/C=C/c2ccccc2)c(OC)c1	-5%	5%	27%	18%	15%[59 µM]
CN1CCN(c2ccc(S(=O)(=O)N3CCCCC3)cc2NC(=O)COc2cccc(Cl)c2)CC1	?	?	-36%	2%	40µM*
COc1cccc(/C=N/NC(=O)C(=O)N2CCCCCC2)c1O	79µM*	79µM*	43%	16%	.
COc1ccc(Nc2cc(C(=O)NCCCN3CCN(C)CC3)c3ccccc3n2)cc1OC	-22%	-32%	-9%	14%	3.5µM*
O=C(O)c1ccc(CN2C(=O)c3cccc4c([N+](=O)[O-])ccc(c34)C2=O)cc1	?	50µM*	5%	-3%	45µM*
Clc1nssc1=Nc1ccccc1	79µM*	28µM*	35µM*	?	2µM*
CCOC(=O)c1c(C)[nH]c(C(=O)N/N=C/c2cc([N+](=O)[O-])ccc2O)c1C	79µM*	45µM*	-4%	-2%	?
O=C(Nc1nccs1)c1cccc(N2C(=O)c3cccc4c([N+](=O)[O-])ccc(c34)C2=O)c1	-6%	-26%	18%	-1%	-2%
Cc1ccccc1CNC(=O)C(=O)NCC(c1cccs1)S(=O)(=O)c1ccc(Cl)cc1 (stereo unspecified)	5%	-2%	35%	0%	4%[59 µM]
COc1ccc(NC(=O)C2CCCN(S(=O)(=O)c3ccc4c(c3)CCCC(=O)N4)C2)cc1OC (stereo unspecified)	-10%	5%[57.1 µM]	26%	1%	-1%[59 µM]
N#CN1C2CCC1CC(O)(c1ccccc1)C2 (stereo unspecified)	.	.	.	5%	.
Cc1ccc(C)c(Nc2nn3c(=O)c4ccc(C(=O)NCc5cccs5)cc4nc3s2)c1	-16%	-10%	0%	-12%	-1%[59 µM]
Cc1ccc(CN2CCC(C)(Oc3ccc(Cl)cc3)C2)cc1 (stereo unspecified)	.	.	.	-8%	.
Cc1cc(C)n(-c2cc(C(=O)O)cc(C(=O)O)c2)n1	-9%	-34%	29%	-12%	-1%
Cn1c(C23CC4CC(CC(C4)C2)C3)n[nH]c1=S	5.6µM*	6%	0%	10%	22µM*
CCc1ccc(C(c2c(C)nn(-c3ccccc3)c2N)c2c(C)nn(-c3ccccc3)c2N)cc1	56µM*	?	-35%	23%	?
N#Cc1cccc(NC(=O)c2cc(C3CCCCN3S(=O)(=O)c3ccccc3)on2)c1 (stereo unspecified)	.	.	.	-10%	.
SMILES	JMJD2A Tudor inh	BAZ2B inh	HP1b chromo inh	GLS inhibitor	G9a inh
CCOc1ccc(N2CC(O)Cn3c2nc2c3c(=O)n(CCCc3ccccc3)c(=O)n2C)cc1 (stereo unspecified)	-22%	-6%	13%	0%	2.5µM*
COc1cc2ccccc2cc1C(=O)Nc1ccc(N2CCN(C)CC2)cc1	?	?	-6%	.	?
Cc1ccc(NC(=O)COC(=O)/C=C/c2c(C)nn(-c3ccc(F)cc3)c2Cl)cc1F	2%[57.1 µM]	9%	39%	-8%	1%[59 µM]
COCc1cc(CNC(=O)C2CCC(=O)N(Cc3cccc(OC)c3)C2)[nH]n1 (stereo unspecified)	-7%	-3%	26%	-5%	.
COc1ccc(C2C(C(C)=O)=C(O)C(=O)N2Cc2ccccc2)c(OC)c1 (stereo unspecified)	2%	-3%	16%	7%	50µM*
COc1ccc(S(=O)(=O)N(C)C[C@@H]2OCCCC[C@H](C)Oc3ccc(NC(=O)Nc4ccc(C(F)(F)F)cc4)cc3C(=O)N([C@H](C)CO)C[C@H]2C)cc1	.	.	.	-4%	.
COCC(=O)N1CCC2(CC1)CN(C(=O)Nc1cccc(C#N)c1)C2	.	.	.	.	-3%[12.7 µM]
COC(=O)c1sccc1NC(=S)Nc1cc(C)ccc1OC	?	.	12%	1%	50µM*
O=C(O)c1ccc2c(c1)C(=O)N([C@H](Cc1ccc(-c3ccccc3)cc1)C(=O)O)C2=O	-9%	-7%	.	.	-12%[12.7 µM]
O=P(c1ccccc1)(c1ccccc1)c1nc(-c2ccccc2)oc1N1CCOCC1	-20%	?	-3%	0%	0%[59 µM]
Oc1ccc(Cl)cc1N=Nc1ccccc1	35µM*	32µM*	-27%	7%	22µM*
C=C1C(=O)OC2CC1C(OC(C)=O)CC(C)=CCCC(C)=CCC[C@@]2(C)O (stereo partly specified)	.	.	.	.	-3%[2.33 µM]
CCCC(=O)N(Cc1cc(=O)[nH]c2ccccc12)c1ccccc1OC	-15%	-14%	20%	1%	45µM*
Cc1occc1C(=O)/C(C#N)=C/c1ccc(O)c(Br)c1	-22%	-38%	-9%	-14%	50µM*
CCCOCC(O)CCc1n[nH]c(=S)n1-c1ccccc1 (stereo unspecified)	50µM*	-4%	25%	-14%	.
O=C(c1ccccc1)c1n[nH]c(-c2ccccc2)cc1=O	-2%	5%	45%	6%	?
COc1ccc(CN2CCc3c([nH]c4ccccc34)C2)c(OC)c1C	1.3µM*	45µM*	?	-20%	32µM*
N#C/C(=C\Nc1ccc2cn[nH]c2c1)c1nc(-c2ccccc2)cs1	-11%	.	33%	-7%	71µM*
Nc1nnnn1/N=C\c1ccc(Cl)c([N+](=O)[O-])c1	-15%	3%	58%	5%	40%[0.0925 µM]
COc1ccc(S(=O)(=O)N(C)C[C@H]2Oc3c(NC(=O)CCC(F)(F)F)cccc3C(=O)N([C@H](C)CO)C[C@@H]2C)cc1	-18%	.	33%	2%	.
COc1cc(C(=O)NCCNC(=O)c2cc(OC)c(C)c(OC)c2)cc(OC)c1C	-3%	-11%	23%	6%	32µM*
O=C(NCc1ccco1)c1cc2cc(Br)ccc2o1	?	?	?	-20%	8.9µM*

Screens: PubChem, National Center for Advancing Translational Sciences (NCATS)
